In PubChem BioAssay AID652054 (National Center for Advancing Translational Sciences (NCATS), 2013) one finds max response, negative = inhibition data, which are given here for 65 compounds.

SMILES strings stand for the structures. Screen size: about 360,000 compounds; about 9,100 (2.5%) were called active. About 4% were inconclusive and are not listed. Cut-off read from the data, not from the text of the source: active = max response below about -50%; inconclusive = no clear call, values can overlap the other calls; inactive = above that. Many of the other results were omitted from the sample, so actives are more common in it than they were.
% is set by controls: 0 for no effect and ±100 for the full control effect.

In the assay the target is D(3) dopamine receptor (Homo sapiens) (UniProt P35462). Nature of the assay: qHTS of D3 Dopamine Receptor Antagonist: qHTS. To be noted: D3R cells, DiscoveRx beta-arrestin luminescence, antagonist mode; hits give low values. An outline of the steps: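 Cells expressing the human receptor were seeded at 1500 cells/well, incubated overnight at 37 degrees C in 5% CO2, then exposed to library compounds with dopamine controls for 90 minutes at 37 degrees C before luminescent detection.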
Sequence of D(3) dopamine receptor (Homo sapiens) (P35462 whole entry, looked up): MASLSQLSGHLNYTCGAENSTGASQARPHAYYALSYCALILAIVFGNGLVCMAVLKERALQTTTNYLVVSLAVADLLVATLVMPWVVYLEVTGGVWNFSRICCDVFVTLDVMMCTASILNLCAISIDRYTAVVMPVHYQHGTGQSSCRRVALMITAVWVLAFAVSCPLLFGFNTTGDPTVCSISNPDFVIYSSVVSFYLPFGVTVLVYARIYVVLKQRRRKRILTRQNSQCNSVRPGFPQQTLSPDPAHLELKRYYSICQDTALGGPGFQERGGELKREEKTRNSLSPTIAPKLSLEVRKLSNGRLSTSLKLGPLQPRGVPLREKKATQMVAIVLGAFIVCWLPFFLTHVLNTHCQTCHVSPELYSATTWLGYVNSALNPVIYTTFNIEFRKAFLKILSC
On the technique in general: Quantitative high-throughput screening tests each substance at several concentrations.
As for `CC(C)C[C@H]1CNC(=O)C(=O)N1C[C@@H]1CCCN1C[C@H](Cc1ccccc1)N1C[C@H](CC(C)C)N(CC2CCCCCC2)C(=O)C1=O`, the max response, negative = inhibition is -0.867% (inactive).
As for `Clc1cccc(-c2nc3nc4ccccc4nc3n2Cc2ccco2)c1`, the figure is -72.7% (active); as for `O=C1c2ccccc2C(c2nc3ccccc3[nH]2)N1c1ccccc1` (stereo not given), 6.4% (inactive); as for `COC(=O)[C@@]12C[C@@H](CC(=O)NCc3cccc(C(F)(F)F)c3)C(=O)N(Cc3ccco3)C1=CCC(C)(C)C2`, -1.5% (inactive).
Then `Cn1c(=O)n(C)c2cc(S(=O)(=O)N3CCCc4ccccc43)ccc21`, with 5.19% (inactive); and `CCC1(c2ccccc2)NC(=O)N(CC(=O)c2ccc3c(c2)OCO3)C1=O` (stereo not given), with 4.79% (inactive); and `Cc1cccc(C)c1NC(=O)N1CC=C(n2c(=O)[nH]c3ccccc32)CC1`, with 0% (inactive).
As for `CCOc1cc(/C=N/Nc2cc(C)nc3ccc(C)cc23)ccc1O`, the figure is 3.59% (inactive).
As to `CC(=O)Nc1cccc(-c2ccnc3c2CC(C)(C(=O)NCc2ccco2)O3)c1` (stereo not given), the max response, negative = inhibition was -21.1% (inactive).
On to `Cc1ccc(CN2CCN(Cc3cn(C)nc3-c3ccccc3)CC2CCO)o1` (stereo not given), for which the max response, negative = inhibition was 3.14% (inactive).
As for `CC(=O)Nc1ccc(NC(=O)COc2ccccc2C(=O)Nc2cccc(Cl)c2Cl)cc1`, the figure is -0.418% (inactive).
Then `CCc1ccccc1OCC(=O)Nc1nnc(C2CC2)s1`, with -9.37% (inactive).
As for `O=C(CCl)Nc1ccc(Sc2ccc(NC(=O)CCl)cc2)cc1`, the max response, negative = inhibition is -60.1% (active).
Then `N#CCCC(C#N)(c1cccnc1)N1CCOCC1` (stereo not given), with -3.79% (inactive); and `COCc1cc(C)nc2sc(C(=O)NC3CCCCC3)c(N)c12`, with -50.5% (active); and `CCOC(=O)C1CCCN(C(=O)c2cc(-c3cccs3)oc2C)CC1` (stereo not given), with 11% (inactive).
On to `Cc1nnc(SC(C)C(=O)c2c[nH]c3ccccc23)n1C1CC1` (stereo not given), for which the max response, negative = inhibition was 20.8% (inactive).
As for `CCOC(=O)C1C(C)C(C(C)(C)C)N(S(=O)(=O)c2ccc(C)cc2)C1c1ccccc1` (stereo not given), the figure is 15.8% (inactive).
As to `CC1(C)Cc2ccccc2-c2[nH]c(=S)[nH]c(=O)c21`, the max response, negative = inhibition was -54.5% (active).
As for `OC(c1ccc(F)cc1)c1ncc(-c2cccc(C(F)(F)F)c2)[nH]1` (stereo not given), the figure is 4.48% (inactive); as for `COc1ccccc1N1CCN(CC(=O)NC(=O)NCc2ccco2)CC1`, -22.2% (inactive).
As for `Nc1[nH]c(C(=O)c2ccccc2)c(-c2ccncc2)c1C(=O)NCc1cccc2ccccc12`, the figure is -9.51% (inactive); as for `O=C(Nc1ccc(N2CCOCC2)cc1)c1cccc2c(-c3ccc(F)c(F)c3)coc12`, -14.5% (inactive).
As for `COc1ccc(S(=O)(=O)N/N=C\c2ccc(OC)c(COc3ccc(C)cc3[N+](=O)[O-])c2)cc1`, the figure is -59.9% (active); as for `O=NN(CCCl)C(=O)NCCc1cccc[n+]1[O-]`, -1.68% (inactive).
`CCN(CC)CCC(c1cc(OC)c(OC)c(OC)c1)c1c(OC)cc(OC)c2c(-c3ccccc3)cc(=O)oc12` (stereo not given): the max response, negative = inhibition is 15.7% (inactive).
As for `O=[N+]([O-])c1c(NCCO)cc(Sc2nc3ccccc3s2)c2nonc12`, the figure is -81.4% (active).
As for `O=C(COC(=O)CCc1c[nH]c2ccccc12)Nc1cccc(Cl)c1`, the figure is -6.82% (inactive); as for `O=C(Nc1ccc(Cl)c(C(F)(F)F)c1)C1Cc2c(-c3ccccc3Oc3ccccc3)ccnc2O1` (stereo not given), 0% (inactive); as for `COc1ccc(OC)c(C(c2nnnn2C(C)(C)C)N2CCc3ccccc3C2)c1` (stereo not given), -1.6% (inactive).
Then `COc1ccc(C(c2nnnn2C2CCCCC2)N2CCN(c3ccccc3F)CC2)cc1` (stereo not given), with -13.2% (inactive).
As for `CN(Cc1ccccc1F)c1cc2c(c3c1ccn3C)C1CCC2O1` (stereo not given), the max response, negative = inhibition was -29.6% (inactive).
Then `CCc1ccc(NC(=O)N2CCc3ccccc3C2)cc1`, with -11% (inactive).
With `Cn1nnnc1SCC(=O)N1CCN(C(c2ccccc2)c2ccccc2)CC1`, the max response, negative = inhibition is 2.83% (inactive).
Turning to `COc1cc(OC)c2ccc(=O)oc2c1C(CCN1CCN(c2ccccc2)CC1)c1ccc2c(c1)OCO2` (stereo not given), the max response, negative = inhibition is -81.3% (active).
For the compound `FC(F)(F)c1cccc(-c2nc3ccccc3n2C(c2ccccc2)c2nc3ccccc3[nH]2)c1` (stereo not given), the max response, negative = inhibition is 7.98% (inactive).
Then `COc1ccc([C@H]2CC(=O)C=C(c3ccc(C)cc3)C2)cc1`, with -60.5% (active).
For the compound `COc1ccccc1-n1c(C)nc2cc(C(=O)NCc3ccc4c(c3)OCO4)ccc21`, the max response, negative = inhibition is -53.5% (active).
Consider `NC(c1csc(NC(=O)Nc2cccc(C(F)(F)F)c2)n1)C1CCCCC1` (stereo not given), for which the max response, negative = inhibition is 13.3% (inactive).
As for `CC(=O)NC(c1ccccc1)c1nc(-c2ccccc2C)cs1` (stereo not given), the figure is -13.7% (inactive); as for `COc1ccc(-c2nc(CS(=O)CC(=O)NCc3cccnc3)c(C)o2)cc1OC` (stereo not given), -53.3% (active); as for `COC(=O)[C@]12CCCCC=C1N(CCC1=CCCCC1)C(=O)[C@H](CC(=O)NCC1CCCCC1)C2`, 25.3% (inactive).
Turning to `CC1(C(=O)Nc2ccc3c(c2)OCCO3)CSCC(=O)N1CCOc1ccccc1` (stereo not given), the max response, negative = inhibition was -1.68% (inactive).
For `COC(=O)c1[nH]c2ccccc2c1NC(=O)CN1CCCc2ccccc21`, the max response, negative = inhibition is 9.03% (inactive).
Regarding `CCc1nc2c(OCc3ccc(C(F)(F)F)cc3)cccn2c1N(C)C(=O)CC(C)C`, the max response, negative = inhibition is 3.13% (inactive).
As for `CO[C@@H]1CN(C)C(=O)c2cc(NC(=O)C3CC3)ccc2OC[C@H](C)N(C(=O)CN2CCOCC2)C[C@@H]1C`, the figure is -4.53% (inactive).
`CCOC(=O)C(=CNc1cccc(C)n1)C(=O)OCC`: the max response, negative = inhibition is -3.11% (inactive).
For the compound `C[C@H](O)[C@@H]1C(=O)N2CCc3c([nH]c4ccccc34)[C@@H]2C[C@@H]1N(C)C(=O)Nc1ccc(F)cc1`, the max response, negative = inhibition was -19.9% (inactive).
For `NCCCCC(C(=O)O)N(C(=O)OCc1ccccc1)C(=O)OCc1ccccc1` (stereo not given), the max response, negative = inhibition is -55.1% (active).
Turning to `C#CCNC(=O)C[C@@H]1C[C@@]2(C(=O)OCC)CCCC=C2N(Cc2ccco2)C1=O`, the max response, negative = inhibition is 5.5% (inactive).
Then `COc1cccc(NC(=O)Nc2ccc(F)cc2)c1`, with 3.65% (inactive); and `CC(C)c1csc(CN2CCC(CO)(Cc3ccccc3)CC2)n1`, with -22% (inactive); and `CC(=O)OC[C@@H]1CN(Cc2ccccc2)C[C@H](n2cnc3c(NCc4ccco4)ncnc32)O1`, with 14.6% (inactive).
Turning to `COc1ccccc1CC1(C)C(=O)Nc2ccc(OC(F)(F)F)cc21` (stereo not given), the max response, negative = inhibition is -16.9% (inactive).
Then `O=C(N1CCOCC1)N1CCOCC1`, with -50.3% (active).
Then `CCOC(=O)C1CCN(C(=O)/C=C/c2cc(OC)c(OC)c(OC)c2)CC1`, with 0.0271% (inactive); and `O=[N+]([O-])c1ccc(N2CCNCC2)cc1NCc1cccnc1`, with 1.82% (inactive).
On to `O=C(OC1CC2CC1[C@H]1CCCCN1C2=O)N1CCOCC1` (stereo not given in full), for which the max response, negative = inhibition was 3.81% (inactive).
Then `CCOC(=O)C(=Cc1ccccc1OC)C(=O)OCC`, with -20.5% (inactive); and `O=C(NCCS(=O)(=O)N1CCN(c2ccccc2)CC1)c1cc(=O)c2ccccc2o1`, with 9.87% (inactive).
As for `CC=CCn1c(SCCCc2ccccc2)nc2c1c(=O)[nH]c(=O)n2C`, the max response, negative = inhibition is 41.3% (inactive).
Then `Cn1c(-c2ccc(F)cc2)cnc1SCC(=O)NCc1ccco1`, with -51.9% (active); and `CCC(C)(C)n1nnnc1C(c1cccs1)N1CCN(Cc2ccccc2)CC1` (stereo not given), with -56.8% (active).
As for `O=C(Cn1c(=O)sc2ccccc21)Nc1ccc2c(c1)OCCO2`, the figure is 7.52% (inactive).
As for `COc1ccccc1-c1cc2nc(NCc3cccc(Cl)c3)ccn2n1`, the figure is 7.72% (inactive).
